The results in this text go back to PubChem BioAssay AID2653 (National Center for Advancing Translational Sciences (NCATS), 2010).

SMILES strings stand for the structures. Results filed as inconclusive are left out. Activity calls are given as the source filed them. The call rests on the fitted dose curve; in most records, active means well fitted curve in the direction sought with a large enough effect; inconclusive means small, poorly fitted or top-dose-only effect, or another doubt; inactive means no such curve, though single readings can be large or run the other way.

A short description of the assay: Secondary Assay for Activators of Human Pyruvate Kinase M2 isoform - Cell Titer Glo Cytotoxicity for Probe SAR. Further: % of control where 0% means no effect. To be noted: HeLa viability, CellTiter-Glo ATP luminescence, 24 h; series mostly up to 58.2 µM; activity change, negative = cytotoxicity: at the top concentration. Summed up:
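Cytotoxicity read as ATP content (CellTiter-Glo luminescence) in HeLa cells after 24 h compound exposure at 37 C, following 24 h pre-plating at 500 cells/well; doxorubicin as control.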
For the molecule `Cc1ccc(-c2nc3cccc(C)n3c2Nc2ccc(F)cc2)o1`, the “activity change, negative = cytotoxicity” value was -26% (inactive).
As to `O=S1(=O)N=C(Oc2ccccc2Cl)c2ccccc21`, the “activity change, negative = cytotoxicity” value is -12.1% (inactive).
Regarding `Cc1ccc(Nc2c(-c3ccc(C)o3)nc3ccccn23)cc1`, the “activity change, negative = cytotoxicity” value was -18.4% (inactive).
As for `O=C1c2ccccc2C(=O)N1c1cccc2ncccc12`, the figure is -7.26% (inactive).
As for `CCNc1cccc(S(=O)(=O)N2CCN(S(=O)(=O)c3ccc4c(c3)OCCO4)CC2)c1`, the figure is -17.2% (inactive).
The figure for `Cc1ccccc1OC1=NS(=O)(=O)c2ccccc21` is 2.36% (inactive).
As for `Cc1ccc(C)c(OC2=NS(=O)(=O)c3ccccc32)c1`, the “activity change, negative = cytotoxicity” value was -10.2% (inactive).
As for `CNc1cccc(S(=O)(=O)N2CCCN(S(=O)(=O)c3ccc4c(c3)OCCO4)CC2)c1`, the figure is -19.6% (inactive); as for `Cc1ccc(NS(=O)(=O)c2cccc(C(=O)O)c2)cc1C`, 22% (inactive); as for `O=C1CCc2cc(S(=O)(=O)NCc3ccccc3)ccc2N1`, -12.7% (inactive).
The figure for `COc1ccccc1NS(=O)(=O)c1ccc2c(c1)CCC(=O)N2` is -22.8% (inactive); for `COc1ccc(S(=O)(=O)Nc2ccc(C)c(C)c2)cc1` it is -6.68% (inactive).
The figure for `COc1cc(F)c(S(=O)(=O)N2CCCN(S(=O)(=O)c3cccc(N)c3)CC2)c(F)c1` is -9.41% (inactive); for `Cc1ccc(NS(=O)(=O)c2ccc(Cl)cc2)cc1C` it is -4.87% (inactive); for `Cc1ccc(NS(=O)(=O)c2ccc(F)cc2)cc1C` it is 0.61% (inactive).
With `O=C1c2ccccc2C(=O)N1c1cccc2cccnc12`, the “activity change, negative = cytotoxicity” value is -23.4% (inactive).
On to `O=C1CCc2cc(S(=O)(=O)Nc3cccc(B(O)O)c3)ccc2N1`, for which the “activity change, negative = cytotoxicity” value was -11.5% (inactive).
The figure for `O=C1c2ccccc2C(=O)N1c1ccc(Cl)cc1` is -19.6% (inactive); for `Cc1ccc(NS(=O)(=O)c2ccc3c(c2)CC(=O)N3C)cc1C` it is -16% (inactive); for `O=C1c2ccccc2C(=O)N1Cc1ccccc1` it is -17.4% (inactive).
As for `CC(=O)N1c2ccc(S(=O)(=O)Nc3ccc(C)c(C)c3)cc2CC1C` (configuration not stated), the figure is -24.5% (inactive); as for `O=C1c2ccccc2C(=O)N1c1cncc2ccccc12`, -5.97% (inactive); as for `Cc1ccc2nc(-c3ccc(C)o3)c(Nc3ccc4c(c3)OCO4)n2c1`, -28.6% (inactive).
As for `O=C1CCc2cc(S(=O)(=O)Nc3cccnc3)ccc2N1`, the figure is -7.03% (inactive); as for `O=C1c2ccccc2C(=O)N1c1cccc(Cl)c1`, -21.7% (inactive).
In the case of `Cc1ccc(NS(=O)(=O)c2ccc3c(ccn3C)c2)cc1C`, the “activity change, negative = cytotoxicity” value was -14.2% (inactive).
As for `O=S1(=O)N=C(Oc2ccccc2)c2ccccc21`, the figure is -0.226% [at 82.8 µM] (inactive); as for `COc1cc(N2C(=O)c3ccccc3C2=O)c2ncccc2c1`, -21.8% (inactive); as for `O=C1CCc2cc(S(=O)(=O)Nc3ccccn3)ccc2N1`, -2.99% (inactive).
As for `Cc1ccc(Nc2c(-c3ccc(C)s3)nc3cccc(C)n23)cc1`, the figure is -7.47% (inactive); as for `Cc1cccc(OC2=NS(=O)(=O)c3ccccc32)c1`, 2.84% (inactive); as for `O=C1c2ccccc2C(=O)N1c1cc(=O)c2ccccc2[nH]1`, -22% (inactive).
